Measured values from PubChem BioAssay (EPA / NIEHS).
Where “and” joins values, the source holds several entries; their conditions need not be identical. Equal entries are not always repeated. Records with an inconclusive call do not appear. More than one record can exist for a structure, and the calls need not agree. Calls of active or inactive are those of the source. Rule for the calls, unless noted: active = hit-call score of the fitted dose curve at least 0.9, where 1 is the maximum; inconclusive = response in the unintended direction; inactive = score below 0.9.

Experiments:
[1] = target: human Peroxisome Proliferator-activated Receptor alpha (PPARa), PPARA (gene 5465) (UniProt Q07869); assay: ATG_PPARa_TRANS: Attagene TRANS-FACTORIAL HepG2 Assay for human Peroxisome Proliferator-activated Receptor alpha (PPARa) (AID 2283001);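 for AC50: potency for gain of reporter signal over DMSO so agonist or activator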
Sequence of human Peroxisome Proliferator-activated Receptor alpha (PPARa), PPARA (gene 5465) (Q07869 whole entry, looked up, the tested form may be a part): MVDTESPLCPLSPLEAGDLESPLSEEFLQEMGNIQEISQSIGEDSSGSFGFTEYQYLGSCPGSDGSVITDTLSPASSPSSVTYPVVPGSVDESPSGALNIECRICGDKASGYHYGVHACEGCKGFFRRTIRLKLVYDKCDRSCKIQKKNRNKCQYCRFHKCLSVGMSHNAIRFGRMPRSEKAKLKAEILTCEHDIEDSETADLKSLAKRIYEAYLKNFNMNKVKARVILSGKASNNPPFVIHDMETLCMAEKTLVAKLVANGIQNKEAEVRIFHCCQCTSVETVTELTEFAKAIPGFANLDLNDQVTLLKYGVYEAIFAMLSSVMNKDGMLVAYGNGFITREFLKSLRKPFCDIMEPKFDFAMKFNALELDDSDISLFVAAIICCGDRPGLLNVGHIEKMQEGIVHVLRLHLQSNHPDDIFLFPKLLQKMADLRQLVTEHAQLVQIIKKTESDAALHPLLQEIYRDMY
Summary of the method: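 Gain-of-signal endpoint: reporter mRNA induction relative to DMSO, detected by fluorescent RT-PCR and capillary electrophoresis. HepG2 cells transiently carried GAL4-UAS-driven reporter units plus NR-Gal4 fusion; exposure lasted 24 h.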

[2] = target: human Peroxisome Proliferator-activated Receptor delta (PPARd), PPARD (gene 5467) (UniProt Q03181); assay: ATG_PPARd_TRANS: Attagene TRANS-FACTORIAL HepG2 Assay for human Peroxisome Proliferator-activated Receptor delta (PPARd) (AID 2283002)
Sequence of human Peroxisome Proliferator-activated Receptor delta (PPARd), PPARD (gene 5467) (Q03181 whole entry, looked up, the tested form may be a part): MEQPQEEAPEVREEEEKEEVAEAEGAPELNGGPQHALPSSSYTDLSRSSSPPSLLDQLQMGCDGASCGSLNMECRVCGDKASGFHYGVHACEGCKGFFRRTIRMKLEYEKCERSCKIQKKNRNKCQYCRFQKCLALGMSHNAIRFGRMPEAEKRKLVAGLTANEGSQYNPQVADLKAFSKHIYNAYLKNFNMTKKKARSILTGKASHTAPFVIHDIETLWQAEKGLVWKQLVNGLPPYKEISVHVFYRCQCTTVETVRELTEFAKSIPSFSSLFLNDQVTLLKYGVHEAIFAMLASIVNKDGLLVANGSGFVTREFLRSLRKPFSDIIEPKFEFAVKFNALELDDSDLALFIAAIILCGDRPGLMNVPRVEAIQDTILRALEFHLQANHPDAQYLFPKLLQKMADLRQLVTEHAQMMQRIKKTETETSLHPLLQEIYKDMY
Summary of the method: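 Multiplexed trans-activation format: HepG2 liver cells expressing exogenous NR-Gal4 chimeras and GAL4-UAS reporters were exposed for 24 h. Reporter mRNA was detected by RT-PCR with capillary electrophoresis fluorescence; activity fitted as gain of signal relative to DMSO.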

[3] = target: Peroxisome proliferator-activated receptor gamma (Homo sapiens) (UniProt P37231); assay: ATG_PPARg_TRANS: Attagene TRANS-FACTORIAL HepG2 Assay for human Peroxisome Proliferator-activated Receptor-gamma (PPARg) (AID 2283007)
Sequence of Peroxisome proliferator-activated receptor gamma (Homo sapiens) (P37231 whole entry, looked up, the tested form may be a part): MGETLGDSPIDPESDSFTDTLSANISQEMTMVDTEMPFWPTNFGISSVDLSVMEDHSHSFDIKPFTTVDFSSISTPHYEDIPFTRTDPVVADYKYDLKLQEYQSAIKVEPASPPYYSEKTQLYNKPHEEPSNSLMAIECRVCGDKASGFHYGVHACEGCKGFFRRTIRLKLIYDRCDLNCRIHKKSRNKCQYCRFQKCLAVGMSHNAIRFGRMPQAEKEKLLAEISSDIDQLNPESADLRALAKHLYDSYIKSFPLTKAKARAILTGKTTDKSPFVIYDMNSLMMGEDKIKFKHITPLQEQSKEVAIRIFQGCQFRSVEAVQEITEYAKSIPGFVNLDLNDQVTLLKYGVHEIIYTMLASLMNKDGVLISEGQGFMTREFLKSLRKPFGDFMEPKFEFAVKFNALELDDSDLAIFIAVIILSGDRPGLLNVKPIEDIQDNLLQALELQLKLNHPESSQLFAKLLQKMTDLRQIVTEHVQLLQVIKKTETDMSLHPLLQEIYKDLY
Summary of the method: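 After 24 h of chemical exposure, transfected HepG2 cells carrying PPARγ-Gal4 chimera reporter constructs are lysed for RNA. Reporter transcripts are measured by RT-PCR and capillary electrophoresis with fluorescent labelling, and gain of signal is fitted versus DMSO.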

[4] = target: Nuclear receptor subfamily 1 group I member 2 (Homo sapiens) (UniProt O75469); assay: ATG_PXR_TRANS: Attagene TRANS-FACTORIAL HepG2 Assay for human Pregnane X Receptor (PXR) (AID 2283008)
Summary of the method: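 Read-out is fluorescence of labelled reporter cDNA fragments separated by capillary electrophoresis after RT-PCR and HpaI digestion. Source: HepG2 cells carrying PXR-GAL4/UAS reporter constructs, treated 24 h; activity fitted upward relative to DMSO.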

[5] = target: human Retinoid X Receptor beta (RXRb), RXRB (gene 6257) (UniProt P28702); assay: ATG_RXRb_TRANS: Attagene TRANS-FACTORIAL HepG2 Assay for human Retinoid X Receptor beta (RXRb) (AID 2283013)
Sequence of human Retinoid X Receptor beta (RXRb), RXRB (gene 6257) (P28702 whole entry, looked up, the tested form may be a part): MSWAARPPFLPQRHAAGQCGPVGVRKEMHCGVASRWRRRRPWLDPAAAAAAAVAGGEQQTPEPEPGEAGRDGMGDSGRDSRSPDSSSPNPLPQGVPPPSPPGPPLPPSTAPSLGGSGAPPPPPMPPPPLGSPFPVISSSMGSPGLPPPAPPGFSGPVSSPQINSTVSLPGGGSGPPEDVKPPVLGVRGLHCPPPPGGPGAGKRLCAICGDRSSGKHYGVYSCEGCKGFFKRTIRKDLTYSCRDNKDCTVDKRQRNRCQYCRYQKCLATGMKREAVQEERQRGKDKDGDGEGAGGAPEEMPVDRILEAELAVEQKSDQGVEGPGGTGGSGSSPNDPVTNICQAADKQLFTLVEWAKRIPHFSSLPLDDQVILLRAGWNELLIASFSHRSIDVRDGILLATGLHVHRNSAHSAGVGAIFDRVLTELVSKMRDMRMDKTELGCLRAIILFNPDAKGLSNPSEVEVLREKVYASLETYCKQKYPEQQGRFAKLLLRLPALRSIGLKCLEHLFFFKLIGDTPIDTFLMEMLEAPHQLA
Summary of the method: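 HepG2 cells were transiently transfected with multiplexed GAL4-UAS reporters and a chimeric RXRb-Gal4 construct, then exposed for 24 h. Reporter mRNA was quantified by RT-PCR, FAM labeling, HpaI digestion and capillary electrophoresis; gain of signal was scored against DMSO.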

[6] = target: human Retinoic Acid Receptor gamma (RARg), RARG (gene 5916) (UniProt P13631); assay: ATG_RARg_TRANS: Attagene TRANS-FACTORIAL HepG2 Assay for human Retinoic Acid Receptor gamma (RARg) (AID 2283009)
Summary of the method: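 HepG2 transiently transfected with GAL4-UAS reporter units and chimeric NR-Gal4 constructs; 24 h compound exposure. Reporter mRNA quantified by RT-PCR, FAM labeling, HpaI digestion and capillary electrophoresis; gain-of-signal versus DMSO.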

[7] = target: human RAR-related Orphan Receptor beta (RORb), RORB (gene 6096) (UniProt Q92753); assay: ATG_RORb_TRANS: Attagene TRANS-FACTORIAL HepG2 Assay for human RAR-related Orphan Receptor beta (RORb) (AID 2283010)
Sequence of human RAR-related Orphan Receptor beta (RORb), RORB (gene 6096) (Q92753 whole entry, looked up, the tested form may be a part): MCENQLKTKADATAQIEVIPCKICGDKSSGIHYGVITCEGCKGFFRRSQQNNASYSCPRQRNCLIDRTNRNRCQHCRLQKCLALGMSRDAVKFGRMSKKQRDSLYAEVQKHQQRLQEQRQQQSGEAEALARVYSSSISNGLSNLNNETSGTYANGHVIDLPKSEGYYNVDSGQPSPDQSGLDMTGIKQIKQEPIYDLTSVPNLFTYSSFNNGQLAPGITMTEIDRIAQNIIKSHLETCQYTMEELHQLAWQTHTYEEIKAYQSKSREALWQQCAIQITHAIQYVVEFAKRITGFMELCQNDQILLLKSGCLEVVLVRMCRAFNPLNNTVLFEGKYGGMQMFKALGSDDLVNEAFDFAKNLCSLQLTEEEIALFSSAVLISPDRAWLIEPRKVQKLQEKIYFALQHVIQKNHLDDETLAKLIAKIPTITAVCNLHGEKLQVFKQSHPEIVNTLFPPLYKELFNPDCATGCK
Summary of the method: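 HepG2 cells transiently transfected with GAL4-UAS reporter units expressing chimeric NR-Gal4 protein; reporter mRNA measured 24 h after dosing by RT-PCR, 6-FAM labelling and capillary electrophoresis. Gain-of-signal fitted relative to DMSO baseline.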

[8] = target: human Thyroid Receptor alpha (THRa1), THRA (gene 7067) (UniProt P10827); assay: ATG_THRa1_TRANS: Attagene TRANS-FACTORIAL HepG2 Assay for human Thyroid Receptor alpha (THRa1) (AID 2283014)
Summary of the method: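 Transient HepG2 transfection, NR-Gal4 chimera driving GAL4-UAS reporters; 24 h compound exposure; total RNA, oligo(dT) RT, PCR, fluorescent primer extension, capillary electrophoresis. Upward direction vs DMSO control.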

[9] = BSK_4H_Eotaxin3: BioMAP Diversity Plus: 4H Assay for Eotaxin 3 Biomarker Activity (AID 2283000; active = hit-call score of the fitted dose curve at least 0.9, where 1 is the maximum; inactive = score below 0.9); conditions: primary human endothelial cells (HUVEC); actives raise or lower the signal
Summary of the method: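 Readout is Eotaxin-3 (CCL26) level by ELISA in primary human umbilical vein endothelial cells harvested 24 h after chemical exposure; activity fitted in both directions against DMSO control.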

[10] = read-out: Intercellular Adhesion Molecule 1 (ICAM1), ICAM1 (gene 3383); assay: BSK_3C_ICAM1: BioMAP Diversity Plus: 3C Assay for Intercellular Adhesion Molecule 1 (ICAM1) Biomarker Activity (AID 2283003; active = hit-call score of the fitted dose curve at least 0.9, where 1 is the maximum; inactive = score below 0.9); conditions: primary human endothelial cells (HUVEC); actives raise or lower the signal
Summary of the method: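 HUVEC primary cells stimulated under 3C conditions; ICAM1 measured by ELISA 24 h after compound dosing. Curves fitted bidirectionally against the DMSO baseline. Overt cytotoxicity checked by SRB staining of parallel cultures.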

[11] = BSK_3C_Proliferation: Cell Proliferation Assessment in the BioMAP Diversity Plus: 3C Assay (AID 2283006; active = hit-call score of the fitted dose curve at least 0.9, where 1 is the maximum; inactive = score below 0.9;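 for AC50: potency may reflect either rise or fall in cell number versus DMSO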); conditions: primary human endothelial cells (HUVEC)
Summary of the method: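 Subconfluent HUVEC (3C system) cultured with chemical; relative cell number read at 48 h by sulforhodamine B total-protein staining (0.1% SRB after 10% TCA fixation, 560 nm). Bidirectional fit relative to DMSO.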

[12] = target: Retinoic acid receptor RXR-alpha (Homo sapiens) (UniProt P19793); assay: ATG_RXRa_TRANS: Attagene TRANS-FACTORIAL HepG2 Assay for human Retinoid X Receptor alpha (RXRa) (AID 2283012)
Sequence of Retinoic acid receptor RXR-alpha (Homo sapiens) (P19793 whole entry, looked up, the tested form may be a part): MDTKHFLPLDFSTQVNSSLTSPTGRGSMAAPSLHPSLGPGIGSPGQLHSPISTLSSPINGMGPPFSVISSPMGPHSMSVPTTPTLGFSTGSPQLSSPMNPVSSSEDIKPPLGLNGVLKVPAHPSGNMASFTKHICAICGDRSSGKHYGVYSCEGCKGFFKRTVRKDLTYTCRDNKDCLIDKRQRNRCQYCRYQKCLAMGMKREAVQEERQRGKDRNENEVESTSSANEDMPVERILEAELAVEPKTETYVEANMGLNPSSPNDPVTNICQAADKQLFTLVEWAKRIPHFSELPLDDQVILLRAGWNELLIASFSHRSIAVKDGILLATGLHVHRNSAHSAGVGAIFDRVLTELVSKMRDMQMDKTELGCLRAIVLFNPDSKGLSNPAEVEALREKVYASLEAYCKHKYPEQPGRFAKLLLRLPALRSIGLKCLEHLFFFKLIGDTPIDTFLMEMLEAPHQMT
Summary of the method: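 HepG2 cells transiently transfected with GAL4-UAS reporter units and chimeric RXRa-Gal4 protein, treated 24 h. Reporter mRNA measured by RT-PCR, fluorescent labelling, HpaI digestion and capillary electrophoresis. Induction fitted against DMSO.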

[13] = read-out: E-selectin (Homo sapiens) (UniProt P16581); assay: BSK_3C_Eselectin: BioMAP Diversity Plus: 3C Assay for Eselectin Biomarker Activity (AID 2283015; active = hit-call score of the fitted dose curve at least 0.9, where 1 is the maximum; inactive = score below 0.9); conditions: primary human endothelial cells (HUVEC); actives raise or lower the signal
Summary of the method: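 HUVEC, 3C stimulation; compound exposure 24 h; E-selectin by ELISA; gain- or loss-of-signal fitted bidirectionally vs DMSO baseline.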

[14] = read-out: Interleukin-1 alpha (IL1a), IL1A (gene 3552); assay: BSK_BE3C_IL1a: BioMAP Diversity Plus: BE3C Assay for Interleukin-1 alpha (IL1a) Biomarker Activity (AID 2283016; active = hit-call score of the fitted dose curve at least 0.9, where 1 is the maximum; inactive = score below 0.9); conditions: primary human bronchial epithelial cells; actives raise or lower the signal
Summary of the method: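 Human primary bronchial epithelial cells, 24 h chemical exposure; IL-1a quantified by ELISA, fitted bidirectionally against DMSO. Cytotoxicity assessed in parallel by SRB total-protein staining at the time of measurement.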

[15] = read-out: Monocyte Chemoattractant Protein-1 (MCP1), CCL2 (gene 6347); assay: BSK_3C_MCP1: BioMAP Diversity Plus: 3C Assay for Monocyte Chemoattractant Protein-1 (MCP1) Biomarker Activity (AID 2283017; active = hit-call score of the fitted dose curve at least 0.9, where 1 is the maximum; inactive = score below 0.9); conditions: primary human endothelial cells (HUVEC); actives raise or lower the signal
Summary of the method: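 HUVEC, 3C system; 24 h chemical exposure; MCP-1 by ELISA; bidirectional curve fit vs DMSO baseline.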

[16] = read-out: Monocyte Chemoattractant Protein-1 (MCP1), CCL2 (gene 6347); assay: BSK_4H_MCP1: BioMAP Diversity Plus: 4H Assay for Monocyte Chemoattractant Protein-1 (MCP1) Biomarker Activity (AID 2283018; active = hit-call score of the fitted dose curve at least 0.9, where 1 is the maximum; inactive = score below 0.9); conditions: primary human endothelial cells (HUVEC); actives raise or lower the signal
Summary of the method: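 Human umbilical vein endothelial cells (4H system) exposed to chemicals for 24 h in 96-well format. MCP-1 measured by ELISA; bidirectional fitting against DMSO, with SRB total-protein staining in parallel cultures for cytotoxicity.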

[17] = read-out: Human Leukocyte Antigen - DR isotype (HLADR), HLA-DRA (gene 3122); assay: BSK_3C_HLADR: BioMAP Diversity Plus: 3C Assay for Human Leukocyte Antigen - DR isotype (HLADR) Biomarker Activity (AID 2283019; active = hit-call score of the fitted dose curve at least 0.9, where 1 is the maximum; inactive = score below 0.9); conditions: primary human endothelial cells (HUVEC); actives raise or lower the signal
Summary of the method: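 HUVEC, 3C stimulation, 24 h post-dose; HLA-DR by ELISA; bidirectional curve fit vs DMSO baseline; gain or loss of signal scored.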

[18] = target: Retinoic acid receptor alpha (Homo sapiens) (UniProt P10276); assay: ATG_RARa_TRANS: Attagene TRANS-FACTORIAL HepG2 Assay for human Retinoic Acid Receptor alpha (RARa) (AID 2283005)
Sequence of Retinoic acid receptor alpha (Homo sapiens) (P10276 whole entry, looked up, the tested form may be a part): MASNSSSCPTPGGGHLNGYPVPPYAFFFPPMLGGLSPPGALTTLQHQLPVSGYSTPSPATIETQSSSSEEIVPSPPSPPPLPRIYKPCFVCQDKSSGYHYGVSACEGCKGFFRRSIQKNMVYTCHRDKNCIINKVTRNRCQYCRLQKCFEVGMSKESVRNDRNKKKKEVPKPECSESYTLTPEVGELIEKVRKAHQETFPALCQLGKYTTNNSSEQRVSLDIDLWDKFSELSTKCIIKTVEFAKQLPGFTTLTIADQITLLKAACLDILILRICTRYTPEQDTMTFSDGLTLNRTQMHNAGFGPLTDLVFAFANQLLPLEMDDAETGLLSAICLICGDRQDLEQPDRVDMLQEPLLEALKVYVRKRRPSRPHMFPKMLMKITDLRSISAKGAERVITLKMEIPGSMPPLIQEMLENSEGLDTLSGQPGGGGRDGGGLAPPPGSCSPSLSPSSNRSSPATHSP
Summary of the method: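 HepG2 cells transiently transfected with multiple reporter units expressing chimeric RARα-GAL4 fusion, with GAL4-UAS-driven reporters. After 24 h compound exposure, reporter mRNA induction quantified by RT-PCR and capillary electrophoresis with fluorescent labeling; gain-of-signal fitted relative to DMSO control.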

[19] = target: human Retinoic Acid Receptor beta (RARb), RARB (gene 5915) (UniProt P10826); assay: ATG_RARb_TRANS: Attagene TRANS-FACTORIAL HepG2 Assay for human Retinoic Acid Receptor beta (AID 2283004)
Sequence of human Retinoic Acid Receptor beta (RARb), RARB (gene 5915) (P10826 whole entry, looked up, the tested form may be a part): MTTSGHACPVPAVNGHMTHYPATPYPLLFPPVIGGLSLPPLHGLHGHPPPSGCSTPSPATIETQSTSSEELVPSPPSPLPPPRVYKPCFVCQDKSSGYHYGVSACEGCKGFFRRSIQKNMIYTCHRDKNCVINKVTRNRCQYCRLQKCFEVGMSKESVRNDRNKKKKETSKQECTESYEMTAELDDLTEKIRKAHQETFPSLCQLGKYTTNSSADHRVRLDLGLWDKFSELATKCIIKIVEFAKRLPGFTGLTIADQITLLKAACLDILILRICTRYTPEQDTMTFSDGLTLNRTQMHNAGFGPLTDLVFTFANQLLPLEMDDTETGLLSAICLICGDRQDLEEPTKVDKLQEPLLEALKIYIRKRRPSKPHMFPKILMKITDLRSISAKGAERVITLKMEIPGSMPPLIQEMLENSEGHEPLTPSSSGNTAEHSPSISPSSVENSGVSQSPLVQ
Summary of the method: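 Readout is reporter mRNA induction: RNA reverse-transcribed, PCR-amplified, FAM-labelled, HpaI-cut and resolved by capillary electrophoresis. Transiently transfected HepG2 cells carrying exogenous NR–Gal4 chimeras were dosed for 24 h; activity fitted upward relative to DMSO.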

[20] = target: human RAR-related Orphan Receptor gamma (RORg), RORC (gene 6097) (UniProt P51449); assay: ATG_RORg_TRANS: Attagene TRANS-FACTORIAL HepG2 Assay for human RAR-related Orphan Receptor gamma (RORg) (AID 2283011)
Sequence of human RAR-related Orphan Receptor gamma (RORg), RORC (gene 6097) (P51449 whole entry, looked up, the tested form may be a part): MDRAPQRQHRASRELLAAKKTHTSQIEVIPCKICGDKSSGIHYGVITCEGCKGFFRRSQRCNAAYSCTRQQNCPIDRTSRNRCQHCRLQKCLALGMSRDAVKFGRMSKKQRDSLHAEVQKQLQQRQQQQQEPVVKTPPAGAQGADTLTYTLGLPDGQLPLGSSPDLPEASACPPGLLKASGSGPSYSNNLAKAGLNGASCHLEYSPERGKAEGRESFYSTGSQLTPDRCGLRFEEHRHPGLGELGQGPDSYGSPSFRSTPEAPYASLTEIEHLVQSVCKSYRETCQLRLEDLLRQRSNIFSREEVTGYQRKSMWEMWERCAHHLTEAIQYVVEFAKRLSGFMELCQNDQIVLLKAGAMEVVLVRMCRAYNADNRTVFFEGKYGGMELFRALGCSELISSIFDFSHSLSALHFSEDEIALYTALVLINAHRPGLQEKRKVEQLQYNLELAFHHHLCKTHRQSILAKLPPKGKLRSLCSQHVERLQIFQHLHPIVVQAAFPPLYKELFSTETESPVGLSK
Summary of the method: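 Transient MRTU transfection of HepG2 (TRANS format, exogenous NR-Gal4 chimera). 24 h dosing. Total RNA → oligo(dT) RT → PCR → 6-FAM labelling → HpaI cut → CE. Gain vs DMSO.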

Measured: AC50

Sequence of E-selectin (Homo sapiens) (P16581 whole entry, looked up): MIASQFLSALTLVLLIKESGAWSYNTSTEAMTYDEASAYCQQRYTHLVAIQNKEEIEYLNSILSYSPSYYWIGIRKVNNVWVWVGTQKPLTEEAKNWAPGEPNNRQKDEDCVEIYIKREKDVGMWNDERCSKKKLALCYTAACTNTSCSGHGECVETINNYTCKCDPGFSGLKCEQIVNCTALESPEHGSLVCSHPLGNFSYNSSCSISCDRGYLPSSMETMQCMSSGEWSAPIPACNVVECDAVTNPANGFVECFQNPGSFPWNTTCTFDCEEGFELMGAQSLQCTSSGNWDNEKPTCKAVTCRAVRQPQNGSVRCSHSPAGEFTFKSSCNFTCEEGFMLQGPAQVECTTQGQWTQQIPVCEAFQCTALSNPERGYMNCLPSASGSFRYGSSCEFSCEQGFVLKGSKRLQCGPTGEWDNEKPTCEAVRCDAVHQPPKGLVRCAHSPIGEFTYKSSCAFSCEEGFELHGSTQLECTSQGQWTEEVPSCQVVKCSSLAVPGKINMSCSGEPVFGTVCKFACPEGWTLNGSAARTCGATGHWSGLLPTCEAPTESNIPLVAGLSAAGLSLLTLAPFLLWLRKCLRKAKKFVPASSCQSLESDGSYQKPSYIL

CC(C)(C)c1ccc(S)cc1
inactive: [1] | [2] | [3] | [4] | [5]

CCCCCCOc1ccc(O)cc1
active: [3] 27.6 µM | [4] 15 µM
inactive: [1] | [2] | [6] | [5]

CC1=CC[C@@H](C(C)(C)O)CC1
inactive: [1] | [2] | [3] | [4] | [7] | [5] | [8]

C=C1CC/C=C(\C)CC[C@@H]2[C@@H]1CC2(C)C
active: [9] 28.8 µM | [10] 35 µM | [11] 30 µM | [5] 19.4 µM | [13] 27.4 µM | [15] 31.5 µM | [16] 29.1 µM | [17] 28.7 µM
inactive: [3] | [12] | [8] | [14]

CCCCC1CCCCC(=O)O1 (configuration not stated)
inactive: [1] | [2] | [18] | [4] | [6] | [7] | [12]
active: [3] 47.4 µM

CC(C)Cc1ccccc1
inactive: [1] | [2] | [19] | [18] | [4] | [7] | [12] | [5]

O=S(=O)(O)CCCN1CCOCC1
inactive: [1] | [2] | [3] | [4] | [12] | [5]

CC=CC(=O)C1=C(C)C=CCC1(C)C
inactive: [9] | [10] | [11] | [3] | [5] | [13] | [14] | [15] | [16] | [17]

O=C(O)C(F)(F)C(F)(F)C(F)(F)C(F)(F)C(F)(F)C(F)(F)C(F)(F)C(F)F
inactive: [9] | [10] | [11] | [13] | [14] | [15] | [16] | [17]

CCCCCCCCCCCCOCCOS(=O)(=O)O
inactive: [2] | [4]
active: [1] 9.73 µM | [3] 18.7 µM

CCCCCCCCCCCCOC(C)=O
inactive: [1] | [2] | [18] | [3] | [4] | [6] | [7] | [20] | [5]

CCNC(=S)NCC
inactive: [1] | [2] | [3] | [4] | [20] | [5]

CCCCOCCOCCOCCO
inactive: [1] | [2] | [19] | [3] | [12] | [5] | [8]

CCCCCCCCCCCCCC(=O)OCC
inactive: [1] | [2] | [19] | [18] | [6] | [20] | [8]

COC(=O)C(C)Oc1ccc(Oc2ncc(C(F)(F)F)cc2Cl)cc1 (configuration not stated)
inactive: [1] | [2] | [7] | [12] | [5] | [8]
active: [3] 48.9 µM | [4] 40.6 µM

OCCCO
inactive: [1] | [2] | [6] | [5] | [8]

CC(C)N1C(=O)c2ccccc2C1=O
inactive: [1] | [2] | [3] | [4] | [7] | [5] | [8]

OCC(F)(OC(F)(F)C(F)(OC(F)(F)C(F)(F)C(F)(F)F)C(F)(F)F)C(F)(F)F (configuration not stated)
inactive: [9] | [10] | [14] | [15] | [16]
active: [11] 3.78 µM and 2.59 µM | [13] 3.09 µM and 3.33 µM | [15] 4.24 µM | [16] 3.33 µM | [17] 2.65 µM and 4.85 µM

CCCCOCC(C)OCC(C)O (configuration not stated)
inactive: [1] | [2] | [3] | [4] | [7] | [8]

OCC=Cc1ccccc1
inactive: [1] | [2] | [4] | [20] | [8]

C=C(C)C(=O)OCCC(F)(F)C(F)(F)C(F)(F)C(F)(F)C(F)(F)C(F)(F)C(F)(F)C(F)(F)F
inactive: [9] | [10] | [11] | [13] | [14] | [15] | [16] | [17]
